MRP reversal = MRP-mediated drug resistance reversal | H69AR cells + 2 uM doxorubicin, CellTiter-Glo, 72 h | differential viability (reversal), % at 10 µM | 85,000 compounds, 0.04% hits;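 active = viability drop by adding the cancer drug above about 55%, with treated viability meeting a 40% cutoff, limit read from the data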;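 note: viability without doxorubicin minus viability with 2 µM doxorubicin for each compound; larger differential means the compound sensitizes cells more to doxorubicin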
S1P2 blocker = antagonists of human S1P2 receptor; cell-based S1P2 antagonist assay, inhibition at 5 uM; AID 736; 97,000 compounds, 0.21% hits; inhibition, % at 5 µM; O95136; in the data active = inhibition above about 45%;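 note: CRE beta-lactamase reporter cells expressing human S1P2 stimulated with S1P; 0% = agonist at EC80 alone and 100% = agonist plus reference antagonist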
Target sequence (O95136 whole entry, looked up): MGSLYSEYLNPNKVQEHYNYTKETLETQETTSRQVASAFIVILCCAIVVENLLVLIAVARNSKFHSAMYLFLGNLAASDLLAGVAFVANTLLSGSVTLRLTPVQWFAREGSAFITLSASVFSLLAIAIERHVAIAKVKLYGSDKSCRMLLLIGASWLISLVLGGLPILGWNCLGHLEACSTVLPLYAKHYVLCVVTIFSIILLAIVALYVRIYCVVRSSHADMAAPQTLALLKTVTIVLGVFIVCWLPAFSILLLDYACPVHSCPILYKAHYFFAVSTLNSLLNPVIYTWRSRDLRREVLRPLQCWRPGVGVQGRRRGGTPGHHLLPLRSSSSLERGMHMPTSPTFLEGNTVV
S1P2 ag = activates the human S1P2 receptor; O95136; S1P2-expressing cell line, agonist reporter read-out; activation, % at 4.5 µM; 97,000 compounds, 0.46% hits; AID 729; in the data active = activation above about 16%;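 note: 0% = vehicle low control and 100% = maximal reference agonist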
GALR2 ag = GALR2 (human) receptor agonism; GALR2-expressing cells, agonist activation read-out; AID 803; activation, % (concentration not given with the values); 140,000 compounds, 0.48% hits; in the data active = activation above about 5%, passing the limit was not always enough;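 note: 0% = vehicle buffer wells and 100% = reference agonist at full effect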
MRP1 act = activators of MRP-1 | 140,000 compounds, 0.61% hits | AID 799 | viability increase, % at 10 µM | H69AR cells + doxorubicin, viability rescue, CellTiter-Glo;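 active = viability gain under doxorubicin at or above a set limit, the compound median plus 3 SD, cut at about 4.7% in these data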;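 note: MRP-1 overexpressing cells given doxorubicin 25 µM after compound pretreatment; 18-22 h compound pretreatment then 72 h with doxorubicin before readout; 0% = doxorubicin-only wells and 100% = vehicle-treated cells without doxorubicin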
GALR2 antag = GALR2 (human) receptor antagonism | O43603 | 140,000 compounds, 0.39% hits | inhibition, % at 4 µM | GALR2-expressing cells, antagonist mode; in the data active = inhibition above about 27%;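 note: cells stimulated with galanin 1-16 at roughly its EC80; 0% = agonist challenge control and 100% = basal control without agonist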
GALR2 ag confirm = confirmation of human galanin receptor 2 (GALR2) agonists; shares compounds with GALR2 ag; activation, % at 5.6 µM; 460 compounds, 10% hits; GALR2-expressing cells, agonist activation; in the data active = activation above about 8.4%;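 note: 0% = buffer-only vehicle wells and 100% = full reference agonist response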
BLA act counter = activates beta-lactamase reporter in GALR2 agonist counterscreen. AID 865. activation, % at 5.6 µM. shares compounds with GALR2 ag. CHO NFAT-bla reporter, beta-lactamase FRET activation. 460 compounds, 10% hits;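 active = activation above the screen-wide mean activation plus 3 SD, cut at about 8% in these data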;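 note: 0% = DMSO with PBS wells and 100% = thapsigargin positive control wells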
An asterisk follows results filed as active; x = no result given. A selection: hits, their analogues and other compounds. The true share with any hit is near 1.8%.

SMILES | MRP reversal | S1P2 blocker | S1P2 ag | GALR2 ag | MRP1 act | GALR2 antag | GALR2 ag confirm | BLA act counter
O=c1c2cc(Cl)ccc2[nH]c(=S)n1Cc1cccs1 | x | x | x | 0 | -3 | -8 | x | x
COc1ccc2nc(NC(=O)c3cnccn3)sc2c1 | -13 | -2 | -5 | 0 | -3 | -9 | x | x
COc1ccc(OC)c2sc(NC(=O)c3ccc(Br)s3)nc12 | 4 | x | x | 13* | -1 | 15 | -1 | -2
c1ccc(C2COC(c3cccs3)=N2)cc1 (stereo not given) | 7 | 11 | -7 | -1 | -3 | -2 | x | x
Cn1c(=O)oc2cc(S(=O)(=O)N3CCCC(C(=O)Nc4ccccn4)C3)ccc21 (stereo not given) | 5 | -2 | -5 | 17* | -2 | 7 | 0 | -2
O=C(Cc1ccc(Br)cc1)Nc1ccccc1Cl | x | x | x | 0 | -1 | -16 | x | x
O=C(CSc1nc2ccccc2o1)N1CCN(S(=O)(=O)c2ccc3ccccc3c2)CC1 | x | x | x | 0 | -2 | -4 | x | x
CCSc1nc(-c2ccccc2)nc(C(Cl)Cl)n1 | x | x | x | 7.6* | 2 | -4 | x | x
CCN(CC(=O)Nc1c(C(=O)OC)[nH]c2ccc(Cl)cc12)c1ccc2c(c1)OCO2 | -3 | 4 | -5 | 0 | -2 | 7 | x | x
CCN(CC)c1ccc(NC(=O)COC(=O)/C=C/c2nc3ccccc3s2)cc1 | x | x | x | 0 | -2 | -5 | x | x
Cc1cccc(C)c1NC(=O)C(NC(=O)CN1C(=O)c2ccccc2C1=O)c1ccccc1 (stereo not given) | x | x | x | -1 | -1 | 3 | x | x
O=C(NCc1ccco1)c1cccc(F)c1 | x | 21 | -3 | 8 | -2 | -9 | -1 | -1
CC(C)NC(=O)c1ccccc1NC(=O)/C=C/c1cccc([N+](=O)[O-])c1 | x | x | x | 25* | -2 | 3 | 11* | 22*
O=C1NC(c2ccco2)Nc2sc3c(c21)CCN(Cc1ccccc1)C3 (stereo not given) | -2 | -10 | 9 | 16* | -1 | -8 | 0 | 1
CCCOc1ccc(Cc2nc(N)nc(N)n2)cc1 | -34 | 12 | -3 | 0 | -5 | -12 | x | x
CC1=C(C)CC(C(=O)NNC(=O)c2ccccc2)C(C(=O)O)C1 (stereo not given) | x | 8 | -6 | -2 | 0 | 10 | x | x
Cc1nc2ccccc2n1CCc1nc2c3ccccc3nc(SCC(=O)NCc3ccco3)n2n1 | -40 | 1 | -5 | 8.7* | -3 | -1 | -1 | 1
O=S(=O)(Nc1ncn[nH]1)c1ccc(Cl)cc1 | 12 | 7 | 1 | -1 | -1 | 4 | x | x
O=C(Nc1ccc(S(=O)(=O)C(F)F)cc1)c1cccc(S(=O)(=O)N2CCOCC2)c1 | -24 | 12 | -5 | 0 | 0 | 1 | x | x
CC(=O)Nc1cc(OC(C)=O)c2nonc2c1OC(C)=O | x | 98* | 2 | 0 | x | 96* | x | x
CCn1cc(C(=O)N2CC(C)CC(C)C2)c(=O)c2cc(S(=O)(=O)N3CCOCC3)ccc21 (stereo not given) | -8 | -11 | -4 | -3 | 0 | 9 | x | x
COc1ccc(CN(C(=O)c2ccc(-c3ccccc3)[nH]2)C(C(=O)NCC2CCCO2)c2ccc(C)o2)cc1 (stereo not given) | x | -8 | -6 | -1 | -1 | -2 | x | x
O=C(O)c1nn2c(C(F)(F)F)cc(-c3cccs3)nc2c1Cl | x | x | x | 0 | 0 | -2 | x | x
O=C(CCn1c(=O)c2ccccc2n(CC(=O)NCCC2=CCCCC2)c1=O)NCc1ccco1 | 4 | 15 | -8 | 86* | -3 | 15 | -1 | -4
CCn1c(SCC(=O)c2ccc(OC)cc2)nnc1C1CC1 | -12 | -3 | -1 | 1 | -1 | 1 | x | x
SMILES | MRP reversal | S1P2 blocker | S1P2 ag | GALR2 ag | MRP1 act | GALR2 antag | GALR2 ag confirm | BLA act counter
CCCCn1c(NC(=O)c2ccccc2)c(C#N)c2nc3ccccc3nc21 | x | -1 | 12 | 16* | -3 | 2 | 6 | 14*
COc1cc2c(cc1OC)-c1cc(NC3CC3)nc(=O)n1CC2 | 12 | -19 | 15 | -1 | -2 | -8 | x | x
Cc1ccccc1-n1c(SCC(=O)N/N=C/c2sccc2C)nc2ccccc2c1=O | x | x | x | -1 | -3 | 9 | x | x
Cc1cc(/C=N/n2cnnc2)c(C)n1-c1ccc(Cl)cc1 | x | x | x | 0 | -3 | -11 | x | x
Cc1ccc(-c2csc(NC(=O)CSc3nnc4c(n3)[nH]c3ccccc34)n2)cc1 | x | x | x | 3 | -5 | -2 | x | x
Cc1ccc(S(=O)(=O)Oc2ccc(C3C4=C(CCCC4=O)N(CCC(=O)O)C4=C3C(=O)CCC4)cc2Cl)cc1 | x | x | x | 6.6* | 0 | 9 | x | x
Cc1ccc(-n2nc(C(=O)NCc3ccc(C)o3)c3c4ccccc4n(C)c3c2=O)cc1 | 13 | 3 | 1 | 14* | -3 | -17 | 0 | -2
CC(C(=O)N(C1CC1)C1(C(=O)Nc2ccccc2)CCCC1)N1C(=O)c2ccccc2C1=O (stereo not given) | 8 | x | x | -1 | 0 | -6 | x | x
O=C(NNc1ccc(C2CCCCC2)cc1)C(O)(c1ccccc1)c1cccs1 (stereo not given) | x | -9 | -3 | 13* | -5 | 8 | -1 | -2
Cc1ccc(-c2noc(CCC(=O)N3CCCc4ccccc43)n2)cc1 | -11 | -6 | 43* | -2 | -1 | -8 | x | x
O=C(Nc1ccc(O)cc1)/C(=C\c1cccs1)NC(=O)c1ccccc1 | x | x | x | 8.8* | -1 | 5 | -1 | 1
O=C(Cc1sc(-c2ccccc2Cl)nc1-c1ccccc1)Nc1ccccc1 | 2 | 6 | -6 | 26* | -1 | -8 | 3 | 5
COc1ccc(C2=NOC(C(=O)Nc3cc(Br)ccc3O)C2)cc1OC (stereo not given) | -22 | -11 | -4 | 21* | -1 | -3 | 0 | -2
O=C(O)c1ccccc1C(=O)Nc1ccc(S(=O)(=O)NC2CCCCC2)cc1 | x | x | x | 14* | 1 | 0 | -1 | -2
COc1cc(C(C)=O)ccc1Oc1ncnc2c1cnn2-c1ccc(F)cc1 | x | x | x | -1 | 0 | 7 | x | x
O=C(NCC1(c2ccccc2)CCCC1)C(=O)NCC1(c2ccccc2)CCCC1 | 10 | -12 | 0 | 0 | 1 | 5 | x | x
FC(F)(F)COc1nc(OCC(F)(F)F)nc(N2CCN(c3ccccc3)CC2)n1 | 2 | -1 | -6 | -2 | 2 | 3 | x | x
N=c1oc2ccccc2cc1-c1nc(-c2ccccc2)cs1 | x | x | x | 20* | -4 | 1 | 3 | 5
CCN(CC)S(=O)(=O)c1cc(Br)c(C)cc1OC | 3 | -36 | -4 | -5 | -1 | -5 | x | x
Cc1ccc(C(=O)N/C(=C\c2cccs2)C(=O)NCc2cccnc2)cc1 | x | x | x | -1 | -2 | 17 | x | x

Assay outcomes: PubChem BioAssay, several laboratories
